Reference: ChEMBL document CHEMBL3433997, “St. Jude Leishmania screening dataset” (2016)

Target: Glucose transporter (Leishmania mexicana) (UniProt O61059)
Assay: ST_JUDE_LEISH: Cytotoxicity at 2uM final concentration against transgenic Leishmania Mexicana promastigotes LmGT2 that are glucose transport deficient and complemented with the L. Mexicana glucose transporter 2. Activity is measured by DNA content using SYBR green in vitro
Format: functional

| SMILES | inhibition [%] |
| --- | --- |
| CC(C)C[C@@H](CNC[C@H](CC(C)C)NC(=O)OC(C)(C)C)NC(=O)OC(C)(C)C | -0.19 |
| CCCNCc1ccc(-c2ccc(CN(CC3CCCO3)C(=O)COc3ccccc3Cl)cc2)nc1 (centres undefined) | 2.71 |
| O=c1cc(NCCCNCc2cc(Cl)c(Cl)cc2Cl)[nH]c2ccccc12 | 0.23 |
| COc1ccc2c(OC)c(CNCCCCCCNCc3ccc4cc(OC)ccc4c3OC)ccc2c1 | 107 |
| CC(C)NCc1cccc(-c2ccc(NS(=O)(=O)c3cccc4cccnc34)cc2)c1 | -2.82 |
| COc1cccc2cc(C(=O)N[C@@H](CC(C)C)C(=O)N[C@H](C=NN3CCOC3=O)CC(C)C)oc12 | 1.9 |
| COc1cccc(Nc2nccc(-c3c(-c4cccc(NC(=O)c5c(F)cccc5F)c4)nn4ccccc34)n2)c1 | 5.92 |
| CN(C)c1cc2c(Nc3ccc4nc(Cc5ccccc5)[nH]c4c3)ncnc2cn1 | 2.46 |
| N=C(N)NN=CC(=O)Nc1ccc(Cl)c(C(F)(F)F)c1 | 9.08 |
| COc1cc2nc(N3CCC(CNC(=O)c4ccc(-c5ccc(-c6noc(C)n6)cc5)cc4)CC3)nc(N)c2cc1OC | 41.6 |
| COc1ccc(-c2ccc(NC(=O)c3cccc(Cl)c3)cc2)cc1CN1CCCC1 | 4.28 |
| O=C(Cc1ccc(NC(=O)c2ccc(O)c(-c3ccc(Cl)c(Cl)c3)c2)cc1)NCCN1CCCCC1 | 0.58 |
| O=C(NCc1cccc2ccccc12)[C@@H]1CCCN1C(=O)c1ccc(O)c(-c2ccc(Cl)c(Cl)c2)c1 | 1.99 |
| C[C@H](NC(=O)c1c(CN2CCC(NC(=O)CC(C)(C)C)CC2)c(-c2cccs2)nc2ccccc12)C1CCCCC1 | 0.4 |
| CN1CCN(S(=O)(=O)c2ccc3nccc(Nc4ccc(Oc5ccccc5)cc4)c3c2)CC1 | -1.4 |
| O=C(/C=C/c1ccc(Cl)c(Cl)c1)NCCCCCN1CCC(C(=O)Nc2ccc(Cl)cc2)CC1 | 2.78 |
| CC(=O)Nc1nc(C(=O)Nc2cccc(-c3cccc(-c4nc5cccc(C)c5[nH]4)c3)c2)cs1 | 14.6 |
| O=S(=O)(c1c(Cl)cc(Cl)cc1Cl)N1CCCCC(c2ccc(F)c(F)c2)=N1 | 1.47 |
| COc1cc(Nc2nccc(N3CCC(NS(=O)(=O)c4ccc(NC(C)=O)cc4)CC3)n2)cc(OC)c1OC | -0.12 |
| C=CCNC(=O)C(C)c1ccc2cc(OC)ccc2c1 (centres undefined) | -0.06 |

| SMILES | inhibition [%] |
| --- | --- |
| CC(C)CNCc1ccc(-c2cccc(CNc3ccc4ncccc4c3)c2)cc1 | 2.69 |
| COc1ccc(CNCc2ccc(-c3ccc(-c4nc5ccccc5[nH]4)cc3)cc2)cc1 | 10.5 |
| COc1cc2ncnc(Nc3ccc(Br)c(Cl)c3)c2cc1OC | 3.09 |
| Cc1noc(C)c1-c1cccc(CNCc2ccc(-c3ccc(-c4nc5ccccc5[nH]4)s3)cc2)c1 | -0.04 |
| COc1ccc(-c2ccc(NC(=O)c3cccc(C#N)c3)cc2)cc1CN1CCN(C)CC1 | 1.6 |
| CN1CCC(N2CCN(CCOc3cc(NC(=O)/C=C/c4ccccc4Cl)ccc3Br)CC2)CC1 | -1.82 |
| Fc1ccc2[nH]c(-c3ccccc3)nc2c1CN1CCC(N2CCCC2)CC1 | 2.29 |
| c1ccc(CNc2nc(NCCc3c[nH]cn3)nc(NCc3cccc4ccccc34)n2)cc1 | -0.28 |
| CC(C)(C)SC1SC(SC(C)(C)C)C(OC(=O)c2ccccc2)C(OC(=O)c2ccccc2)C1OC(=O)c1ccccc1 (centres undefined) | -0.49 |
| CC(C)c1cn2c3c(cc(C(=O)N[C@@H](Cc4ccccc4)[C@H](O)CNC4CCOCC4)cc13)N(C)S(=O)(=O)CC2 | 3.22 |
| COc1ccc2nc(C)cc(Nc3ccc(N4CCN(C)CC4)cc3)c2c1 | 0.99 |
| O=C(Cc1ccc(F)cc1)NC1CCN(c2ccnc3cc(Cl)ccc23)C1 (centres undefined) | 2.41 |
| O=C(NCc1ccc(F)cc1)c1ccc(N2CCN(c3ccncc3)CC2)cn1 | 1.79 |
| NC1CCN(Cc2ccc(-c3ccc(-c4nc5ccccc5[nH]4)cc3)cc2)C1 (centres undefined) | 5.07 |
| Cc1ccc(NC(=O)c2ccc3ncccc3c2)cc1OC1CCN(Cc2ccsc2)C1 (centres undefined) | 0.48 |
| O=C(Cc1ccccc1)NC(Nc1ccc([N+](=O)[O-])cc1)C(Cl)(Cl)Cl (centres undefined) | 0.18 |
| CC(C)CN(C)Cc1ccc(-c2ccc(-c3nc4ccccc4[nH]3)s2)cc1 | -1.65 |
| CCOC(=O)c1ccc(-n2c(C)cc(C=C3SC(=Nc4ccccc4)N(C4CCCC4)C3=O)c2C)cc1 | 4.67 |
| CC(C)c1ccc(NC(=O)c2ccc(C(=O)NC3CCN(CC4CCCCC4)C3)cc2)cc1 (centres undefined) | 3.15 |
